Calpain2 inh – calpain II (pig) inhibition; purified calpain II, fluorogenic peptide substrate, 30 min; inhibition, % at 16 µM; 220,000 tested, 0.37% active; AID 1236;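 active means inhibition above about 50%, limit read from the data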
Efa HMGR inh – inhibitors of class II HMG-CoA reductase from Enterococcus faecalis; AID 1066; purified E. faecalis HMGR, NADPH absorbance 340 nm kinetic; 190,000 tested, 0.41% active; inhibition, % at 10 µM;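 active means inhibition above a set limit, the median over all tested compounds plus 3 SD, cut at about 9.5% in these data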;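 further: enzyme runs in reverse so mevalonate oxidation gives rising NADPH absorbance; 0% = complete reaction with DMSO and 100% = background rate lacking mevalonate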
TNF death inh – blocks TNF-alpha induced death of Jurkat FADD-/- cells; Jurkat FADD-/- TNF necroptosis rescue, ATP luminescence, 24 h; 0 = TNF only, 100 = no-TNF cells; 220,000 tested, 0.068% active; activation (protection from cell death), % at 10 µM; AID 463075;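 active means activation, meaning protection from cell death, of at least 50% relative to plate controls; inactive means activation below 50%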;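 further: necroptosis triggered by 40 ng/mL TNF-alpha added together with compound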
L929 necroptosis – L929 zVAD cell death inhibition; L929 zVAD necroptosis rescue, ATP luminescence, 24 h; with zVAD 60 µM; viability rescue, % at 10 µM; 220,000 tested, 0.38% active; AID 1377;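 active means activation, scaled between plate controls, above about 75%, limit read from the data; inactive means activation under that limit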;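 further: 0% = zVAD with DMSO and 100% = DMSO alone without zVAD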
14-3-3 Bad inh – disrupts binding of bovine 14-3-3 zeta to phospho-Bad peptide. AID 781. 220,000 tested, 0.71% active. inhibition, % at 21.7 µM. TR-FRET 14-3-3zeta/Dy647-pBad peptide displacement, 1 h. P63103;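 active means inhibition above about 70%, limit read from the data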;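 further: 0% = full 14-3-3 plus peptide FRET controls and 100% = background without 14-3-3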
ROMK primary – modulators of human ROMK potassium channel; Tet-inducible ROMK, thallium flux fluorescence; actives lie on both sides; B-score at 10 µM; 130,000 tested, 2% active; AID 1918;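 active means signal ratio slope over the read window, or its plate-corrected B-score, at least 3 SD from the plate mean, either direction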;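 further: B-score of the F/F0 ratio slope over 7 to 12 s after thallium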
Target sequence (P48048 whole entry, looked up): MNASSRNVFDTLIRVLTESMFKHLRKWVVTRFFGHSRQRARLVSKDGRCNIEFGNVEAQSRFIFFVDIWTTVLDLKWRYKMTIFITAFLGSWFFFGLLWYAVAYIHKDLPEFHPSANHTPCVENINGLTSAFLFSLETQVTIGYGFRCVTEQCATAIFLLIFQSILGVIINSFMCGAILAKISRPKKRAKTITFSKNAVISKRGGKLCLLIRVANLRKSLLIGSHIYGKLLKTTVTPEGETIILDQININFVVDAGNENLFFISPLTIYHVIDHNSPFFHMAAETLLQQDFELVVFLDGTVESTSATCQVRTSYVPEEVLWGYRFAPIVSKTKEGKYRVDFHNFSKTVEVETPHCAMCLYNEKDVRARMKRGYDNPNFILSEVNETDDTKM
* marks the source's active call; other numbers are inactive results; . = not tested or not shown; [ ] = remark or other dose. A selection: hits, their analogues and other compounds. The true share with any hit is near 3%.

SMILES	Calpain2 inh	Efa HMGR inh	TNF death inh	L929 necroptosis	14-3-3 Bad inh	ROMK primary
O=C(O)CCC(=O)/C=C/c1ccccc1	-11	12*	2	1	-3	0.32
O=[N+]([O-])/C(=C\Nc1ccccc1Cl)S(=O)(=O)c1ccccc1	-6	18*	-3	0	45	.
CC(=O)c1sc(NC(=O)CCCOc2ccc(Cl)cc2)nc1C	-29	-5	2	2	2	.
O=C(N=C1c2ccccc2CN1c1ccc(F)c(F)c1)c1cccnc1	-20	-2	-1	3	71*	-1.6
C/C(CCN1CCc2nc(-c3ccccc3)c(-c3ccccc3)cc2C1)=N\O[C@@H](C)c1cn([C@H](CO)Cc2ccccc2)nn1	-65	10.0*	-1	0	1	-3.5
Cc1ccc(F)c(NC(=O)c2ccc(Cn3cc(Cl)cn3)cc2)c1	13	-1	1	13	-2	0.22
CC1(C)CCN(Cc2ccccc2)C1CC#N (centres undefined)	20	-8	-1	0	71*	0.026
O=C(c1ccc2c(c1)OCO2)C1CCCN(Cc2ccc3nsnc3c2)C1 (centres undefined)	13	11*	1	1	-6	0.031
O=C1CC(c2ccccc2)Cc2nc(N3CCc4ccccc4C3)ncc21 (centres undefined)	54*	-3	-1	0	0	.
CCc1c(C)c(C#N)c2[nH]c3ccccc3n2c1=S	-1	.	-2	2	-15	.
CCN(CC)c1ccc(N2C(=O)/C(=C\c3cccs3)SC2=S)cc1	34	2	0	0	92*[fluorescence artefact?]	0.34
CC(OC(=O)C1=Cc2ccccc2OC1)C(=O)NC(C)(C)C (centres undefined)	15	-7	-1	-2	-1	-0.68
COCCN1C(=O)/C(=C/c2ccc(N3CCCC3)cc2)SC1=S	-13	1	-2	1	-7	-3.5*
CCC(=O)C1=C(N2CCCC2)CC(C)(C)CC1=O	7	-1	-1	0	0	-0.89
CC(C)CCN(C(=S)NC(=O)C1CCCCC1)c1c(N)n(Cc2ccccc2)c(=O)[nH]c1=O	64*	-6	0	-1	-4	-2.1
Cc1cc2nc(C3CCCN(C(=S)Nc4ccccc4C)C3)[nH]c2cc1C (centres undefined)	-12	-5	-8	4	-17	.
COc1ccc(-c2cc(C(=O)OC3CCOC3=O)c3ccccc3n2)cc1 (centres undefined)	-112	0	1	2	6	.
CCCCC(CC)CNC(=O)c1ncn[nH]1 (centres undefined)	1	-4	1	9	-8	-0.02
Cc1ccc(C2CC(=O)c3cnc(N4CCc5ccccc5C4)nc3C2)cc1 (centres undefined)	21	-6	-1	0	-3	.
CC(C)(C)Cc1nnc(NS(=O)(=O)c2ccccc2)s1	-25	14*	0	3	0	0.088
CC(C(=O)N1CCN(Cc2ccc3c(c2)OCO3)CC1)c1ccc([N+](=O)[O-])cc1 (centres undefined)	11	-6	2	0	3	-0.9
NS(=O)(=O)c1cccc(NC(=S)NC(=O)C23CC4CC(CC(C4)C2)C3)c1	17	1	1	1	-7	0.022
Cc1ccc(S(=O)(=O)N(C)C)cc1NC(=O)COC(=O)c1ccc(Cl)cc1	-2	0	0	1	-1	-0.72
Clc1cccc(Cl)c1CSc1nnc2ccccn12	28	-4	1	0	0	0.024
Cc1cc(NC(=O)CCSc2ccc(Cl)cc2)no1	19	-2	0	31	4	-0.098
SMILES	Calpain2 inh	Efa HMGR inh	TNF death inh	L929 necroptosis	14-3-3 Bad inh	ROMK primary
CC(C)(C)NC(=O)CSc1nsc(SCC(=O)NC(C)(C)C)c1C#N	-2	-3	-1	0	1	-0.045
Cc1cc(C)c(C#N)c(N2CCN(Cc3ccccc3)CC2)n1	25	-3	1	0	-16	-0.21
CCOC(=O)c1cc(-c2ccccc2)sc1NC(=O)C(C)(C)C	-167	-6	-2	0	-2	.
COc1ccc(/C=C2\SC(=S)N(CC(=O)N3CCN(C)CC3)C2=O)cc1	-1	.	4	0	-6	.
O=c1nccc(SCc2ccc(Cl)cc2Cl)[nH]1	0	.	2	0	-1	.
c1ccc(CN2CCN(c3ncnc4c3[nH]c3ccccc34)CC2)cc1	-51	1	-11	1	.	-3.7*
CCCCCOC(=O)C1=C(C)Nc2nnnn2C1c1ccccc1Cl (centres undefined)	15	-1	-2	-1	-7	-0.59
CCOC(=O)C=Nc1c(N)n(C)c(=O)n(C)c1=O	13	-5	1	0	-20	-0.11
COc1ccc(CCNC(=O)Cc2c(Cl)cccc2Cl)cc1	32	-2	13	-1	22	-0.68
Cc1cc2nc(C3CCCN(C(=O)NCc4ccccc4)C3)[nH]c2cc1C (centres undefined)	-13	2	2	0	76*	.
CCOC(=O)c1cc(-c2ccccc2)sc1NC(=O)CC(C)C	20	-5	-5	0	74*	1.3
CCCCC(=O)C1=C(N2CCCC2)CC(C)(C)CC1=O	-3	12*	-2	0	-5	0.41
CCC(C)C(=O)Nc1nc(-c2ccc3c(c2)NC(=O)CO3)cs1 (centres undefined)	22	-13	2	1	14	.
Cc1ccc(NC(=O)CSc2nsc(SCC(=O)Nc3ccc(C)cc3C)c2C#N)c(C)c1	51*	0	0	0	5	.
Cc1cc(C)c(NC(=O)COC(=O)c2cccc3c2C(=O)c2ccccc2C3=O)c(C)c1	-39	2	-1	3	-7	0.022
Brc1ccc(CSc2nnc3ccccn23)cc1	-21	15*	1	0	-10	0.56
CC(=O)Nc1nnc(C2=COCCO2)o1	11	10*	1	0	-6	0.54
COc1cccc(-n2c(SCC(=O)O)nnc2-c2cccnc2)c1	2	-3	1	2	88*	-2.3
CCCCS(=O)(=O)Nc1ccc(C)cn1	-163	-1	0	1	-3	1.1
Nc1nc(-c2ccc3c(c2)NC(=O)CO3)cs1	-12	-1	-2	1	78*	-0.013
Cn1ccnc1C(=O)c1cccc([N+](=O)[O-])c1	-5	-12	1	1	91*	.
Cc1cc(C)c(Nc2cc(S(=O)(=O)O)c(N)c3c2C(=O)c2ccccc2C3=O)c(C)c1	40	-1	-6	0	73*[fluorescence artefact?]	.
Nc1nnn(CC(=O)N/N=C/c2ccc(Cl)cc2Cl)n1	-5	.	1	1	2	0.17
Cc1ccc(F)c(NC(=O)/C(C#N)=C(\O)c2ccc(C(C)(C)C)cc2)c1	18	-4	1	5	1	5.7*
COCCn1c(SCC(=O)N2CC(=O)Nc3ccccc32)nc2ccccc21	14	4	2	0	-3	.
